Test results: the supplement of paper PMC3334620
The full ranking holds about 33,000 sequences; the median of “E-score (-0.5 to 0.5)” is about -0.0034, and the highest 2% start at about 0.25. The list comes from a sample in which the highest values are over-represented; it also holds similar and randomly drawn sequences.

Target: T1, Yap3 (UniProt P38749)
T1 sequence: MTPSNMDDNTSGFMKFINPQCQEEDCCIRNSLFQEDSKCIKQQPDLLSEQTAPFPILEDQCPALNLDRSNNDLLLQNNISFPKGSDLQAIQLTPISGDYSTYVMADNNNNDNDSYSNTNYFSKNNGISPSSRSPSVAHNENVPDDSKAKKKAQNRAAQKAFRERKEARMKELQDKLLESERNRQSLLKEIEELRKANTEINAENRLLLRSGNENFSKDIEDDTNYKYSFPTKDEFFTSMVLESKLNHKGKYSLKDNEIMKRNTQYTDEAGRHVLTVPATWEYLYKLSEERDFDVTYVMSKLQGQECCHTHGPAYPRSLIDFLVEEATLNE
Test: PBM E-score (8-mer binding enrichment) (E-score (-0.5 to 0.5)); higher = stronger / more preferred TF binding
Conditions: protein concentration: 100 nM; construct: GST-full length
Procedure: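 Universal 'all 10-mer' protein binding microarrays (Agilent AMADID 015681) probed with GST-tagged S. cerevisiae TFs (full-length or DBD) made by in vitro transcription/translation (PURExpress), about 100-200 nM. Bound TF was detected with fluorescent anti-GST. Each ungapped 8-mer (which stands for itself and its reverse complement) is scored by the PBM enrichment score (E-score), a modified Wilcoxon-Mann-Whitney statistic from -0.5 to +0.5, computed with the Universal PBM Analysis Suite. Scale: above 0.35 generally sequence-specific binding.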

Row | Sequence | PBM E-score
1 | ATTATAAG | 0.0886
2 | CACGTAAA | -0.0521
3 | CGACAACG | 0.0404
4 | TAAGAACA | 0.326
5 | AATGGAAC | 0.12
6 | CCTAATAA | 0.146
7 | CCTAAGCG | -0.033
8 | AACTAGAT | 0.0716
9 | AAATTAGA | 0.201
10 | GCCAATCA | -0.169
11 | AAAATATT | 0.318
12 | ATCGTAAG | 0.137
13 | GTTGGTAA | 0.149
14 | AACGATAC | 0.0446
15 | ATGACGTA | 0.277
16 | TTAATAAA | 0.372
17 | ATAATAAT | 0.26
18 | TCGGAAAA | 0.275
19 | AACTAACA | 0.211
20 | CCTGGTGC | -0.102
21 | CATTATCA | 0.161
22 | AATTCGCG | 0.0991
23 | ATTATTCA | 0.277
24 | ATACGTAA | 0.266
25 | GGGTAGCA | -0.108

Row | Sequence | PBM E-score
26 | GCTGCATA | 0.0463
27 | AAATATGC | 0.00442
28 | ATTCCTTG | -0.113
29 | AATACAAA | 0.259
30 | ATCGAGTC | -0.0569
31 | AGTTATTA | 0.184
32 | ACGTGTTG | 0.0914
33 | CTGAGAAA | 0.0446
34 | TATTACCA | 0.196
35 | TATGCAGA | 0.0525
36 | ATTGGCTC | 0.0983
37 | GATCGACA | -0.00076
38 | AACAAGGG | -0.0929
39 | CCCTGGCC | -0.333
40 | CGGTATAA | 0.18
41 | CTTGAAAC | 0.177
42 | TAATGACA | 0.197
43 | AATAATTC | 0.263
44 | GATACACC | 0.161
45 | CATCGCTA | 0.0613
46 | ATCTGTTG | -0.0152
47 | CAGGTGGG | -0.0568
48 | ACTTGTCT | -0.0439
49 | AGTGCCTC | -0.229
50 | AAATTCGT | 0.312

Row | Sequence | PBM E-score
51 | ACAACCAT | 0.334
52 | CGAATCGA | 0.301
53 | TACGGATA | 0.0129
54 | ATTACGGC | 0.241
55 | ATAAAGAA | 0.26
56 | AGTCCTAC | -0.125
57 | GTCAAGTA | -0.12
58 | CGGGCCTA | -0.255
59 | CAAATCAA | 0.267
60 | ACCACAGT | 0.143
61 | ATTAAAGG | 0.199
62 | CATGTAAG | 0.155
63 | TTCCCGAA | 0.115
64 | AACAAATA | 0.25
65 | ATACATAT | 0.286
66 | GAATATGA | 0.168
67 | TATAATAA | 0.287
68 | GCATGGGA | -0.197
69 | ATTATGCG | 0.297
70 | ATCACGTC | 0.16
71 | AAGTGTTA | 0.112
72 | CCACTTAA | -0.071
73 | CTACGTCA | -0.0902
74 | ACCATAAA | 0.141
75 | GTCGCGAA | -0.0136

Row | Sequence | PBM E-score
76 | GTATCATA | 0.276
77 | GTGCACTA | 0.0636
78 | ATGACAAG | -0.0324
79 | AAGAAGCA | 0.119
80 | ATTTTCGG | 0.109
81 | GTTATATA | 0.224
82 | GATAATAC | 0.182
83 | ATAAATCA | 0.207
84 | AAGTATAA | 0.249
85 | AAAGAAAG | 0.231
86 | AGCCTCAT | -0.158
87 | GTTAGTCA | 0.33
88 | AGTAATCC | 0.102
89 | AATAATTA | 0.316
90 | AAACGGAA | 0.263
91 | AAGTACGG | -0.0366
92 | AAAGACCT | 0.0294
93 | GAATTATA | 0.237
94 | GATTTCAA | 0.0767
95 | GAACTAAA | 0.0567
96 | AGAACGCG | 0.14
97 | GGCGACAA | -0.181
98 | GATTACGA | 0.291
99 | GGCGGTGA | 0.132
100 | ATATCAAA | 0.244

Row | Sequence | PBM E-score
101 | CCTAACAG | 0.0154
102 | ATATACTA | 0.306
103 | GTTGGCTA | 0.12
104 | AAAGACAA | 0.261
105 | GAGTGGAC | -0.0806
106 | CTGTTCAA | 0.0116
107 | ATTATTTA | 0.289
108 | ACCAGGTG | -0.245
109 | ATTAGGTA | 0.167
110 | CAATATTA | 0.226
111 | TATTAGAA | 0.287
112 | GGTAATAA | 0.165
113 | GTCAAAGA | -0.0517
114 | AAAATGAC | 0.13
115 | TTAGTCAA | 0.27
116 | GCTAATCA | 0.164
117 | ACTAGTTG | -0.0214
118 | AGTGATCC | -0.0505
119 | ATGTAAGC | 0.264
120 | AAGAGATT | 0.0728
121 | ATCGATGC | 0.133
122 | AATAAGAG | 0.195
123 | ACTTAGGG | -0.112
124 | GTATTATA | 0.329
125 | AGGATTAC | 0.125

Row | Sequence | PBM E-score
126 | AATATGGG | 0.0708
127 | GTAGATTA | 0.245
128 | GGCTGCAC | -0.206
129 | CTTACGTA | 0.349
130 | AATAAATG | 0.216
131 | GTACGAAA | 0.173
132 | CCAATTGA | 0.0344
133 | CTCAGCGC | -0.114
134 | ATATATCA | 0.118
135 | CATTTTCC | 0.193
136 | ACGCAAGT | -0.0875
137 | GTAACAGA | 0.105
138 | AAACGGGA | 0.12
139 | AATGGAAG | 0.105
140 | GATATATC | 0.133
141 | ACCCTATA | -0.084
142 | AAAATTTT | 0.246
143 | AGCCCACA | -0.117
144 | GAAATTAC | 0.265
145 | AATATGTA | 0.222
146 | ATTACTTA | 0.257
147 | CTCTCTAA | -0.149
148 | ATTTAACG | 0.204
149 | AGTAGCCA | -0.141
150 | ATAAGGTG | -0.00609

Row | Sequence | PBM E-score
151 | ACAGATCC | 0.145
152 | GAGAACAA | 0.311
153 | AAGCCAGC | -0.0187
154 | CGTTCTGA | -0.106
155 | GTAGGGAA | 0.0975
156 | AATCCGGC | 0.0559
157 | CCATTTTA | 0.222
158 | CGATCGAC | 0.14
159 | ATAAACAA | 0.279
160 | AATTATTA | 0.311
161 | TGCGACAA | -0.00108
162 | AAAATTAA | 0.138
163 | CACTGGAC | -0.0821
164 | GAGATACA | 0.167
165 | ATATGGAC | 0.0106
166 | GAGGTCTA | -0.165
167 | GGATAACA | 0.116
168 | CTGGGCCC | -0.273
169 | AATAATAG | 0.2
170 | AGCAAACT | 0.158
171 | GGTTAATA | 0.0683
172 | TGCGAAAA | 0.0554
173 | CTTAATTA | 0.174
174 | ACTTTATA | 0.259
